High-throughput results as filed in PubChem.
Sampled rows, rich in hits. Any-hit rate of the full collection: about 2.7%.
LDHA inh: qHTS assay for inhibitors of human lactate dehydrogenase | AID 1347041, 2019 | purified LDHA, NADH/diaphorase-resazurin fluorescence; active compounds read low | 480,000 compounds, 0.15% hits | L-lactate dehydrogenase A chain (Homo sapiens), P00338 | activity change, % (values are at about 110 or 230 µM); in the data active means activity change below about -30%; inconclusive means mostly about -25% to -30%;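 further: plate controls were DMSO wells for no effect and wells without enzyme for full effect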
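LDH5 2 nM; NADH 0.06 mM, pyruvate 0.2 mM; 200 mM Tris pH 7.4, EDTA, Tween-20; 5 min RT. Detection: diaphorase 0.133 mg/mL + resazurin 37 µM, fluorescence ex540/em590 at 0 and 20 min; normalized to enzyme-free and DMSO wells.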
A549 viability: Nrf2 qHTS screen for inhibitors: counterscreen for cytotoxicity; A549 ARE-Fluc cells, CellTiter-Fluor viability, 18-24 h; Potency, µM (series often up to 46 µM), for inactives: at the top dose activity change, negative = cytotoxicity, actives largely listed as inhibitors; 390,000 compounds, 0.16% hits; AID 504648, 2011; further: potency means the concentration at half of the fitted maximal effect; on the % scale 0 is the no-effect control and ±100 the full control effect
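A549 ARE_Fluc cells in 5% FBS OPTI-MEM were exposed to compounds in concentration-response for 18-24 h at 37 deg C. Viability was read by CellTiter-Fluor fluorescence (Ex 405/Em 525) after 30 min, before the luciferase read.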
Nrf2 activator: qHTS of Nrf2 Activators; AREc32 ARE-luciferase reporter (MCF7-derived line), luminescence, 24 h; Potency, µM (doses to about 46.1 µM), for the others: at the top dose activation, hits mostly activators; 410,000 compounds, 0.31% hits; further: potency means the concentration at half of the fitted maximal effect; % of control where 0% means no effect; nearly all actives have a fitted effect of over 65% in size
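For detection, Steady-Glo was added and plates sat 30 min at RT; before that, AREc32_Fluc cells grown overnight in OPTI-MEM/5% FBS had been treated with 23 nL compound for 24 hr at 37 deg C.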
Nrf2 block: Nrf2 qHTS screen for inhibitors. Potency, µM (top dose mostly 46 µM), without a hit: top-dose activity change, negative = inhibition, most hits filed as inhibitors. AID 504444, 2011. A549 ARE-Fluc reporter, luciferase luminescence, 18-24 h. 360,000 compounds, 2.1% hits; further: potency means the concentration at half of the fitted maximal effect; on the % scale 0 is the no-effect control and ±100 the full control effect; nearly all actives have a fitted effect of over 60% in size
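A549 ARE_Fluc cells (5000/well, 5% FBS OPTI-MEM) pre-incubated 2 h, then treated with compounds 18-24 h at 37C/5% CO2 in concentration-response. CellTiter-Fluor viability read first; BugLite luciferase luminescence after 15 min at room temperature gives Nrf2 activity.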
12-LOX inh: Primary qHTS assay for inhibitors of human arachidonate 12S-lipoxygenase (ALOX12): Round 2; 580,000 compounds, 1.1% hits; AID 1671190, 2021; Potency, µM (top dose mostly 108 µM), without a hit: top-dose activity change, negative = inhibition, usual class: inhibitors; purified 12hLO, xylenol orange hydroperoxide absorbance; further: potency means the concentration at half of the fitted maximal effect; on the % scale 0 is the no-effect control and ±100 the full control effect
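Purified human 12hLO (150 nM final) in 25 mM Hepes, 0.01% Triton X-100, pH 7.0 was preincubated 15 min at room temperature with compound. Then 40 uM arachidonic acid was added, 30 min. Hydroperoxide was read by Fe-XO absorbance ratio 573/405 nm.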
ERG-DNA inh: qHTS for Small Molecule Inhibitors of the ERG Ets/DNA interaction. Potency, µM (top dose mostly 76.9 µM), for inactives: top-dose FP activity, negative = inhibition, actives largely listed as inhibitors. AID 624246, 2012. 370,000 compounds, 0.028% hits. fluorescence polarization, His-ERG Ets domain / labelled DNA; active means well fitted inhibition curve with a large enough effect in the polarisation, with a control signal flat; inconclusive means small, poorly fitted or top-dose-only effect, or effect the other way, or a change in a side signal; inactive means no such curve, though single readings can be large or run the other way; the % refers to the polarisation;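 further: polarization taken with two DNA probes labelled with fluorescein and Texas red; potency means the concentration at half of the fitted maximal effect; % of control where 0% means no effect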
Target sequence (P11308 whole entry, looked up, the tested form may be a part): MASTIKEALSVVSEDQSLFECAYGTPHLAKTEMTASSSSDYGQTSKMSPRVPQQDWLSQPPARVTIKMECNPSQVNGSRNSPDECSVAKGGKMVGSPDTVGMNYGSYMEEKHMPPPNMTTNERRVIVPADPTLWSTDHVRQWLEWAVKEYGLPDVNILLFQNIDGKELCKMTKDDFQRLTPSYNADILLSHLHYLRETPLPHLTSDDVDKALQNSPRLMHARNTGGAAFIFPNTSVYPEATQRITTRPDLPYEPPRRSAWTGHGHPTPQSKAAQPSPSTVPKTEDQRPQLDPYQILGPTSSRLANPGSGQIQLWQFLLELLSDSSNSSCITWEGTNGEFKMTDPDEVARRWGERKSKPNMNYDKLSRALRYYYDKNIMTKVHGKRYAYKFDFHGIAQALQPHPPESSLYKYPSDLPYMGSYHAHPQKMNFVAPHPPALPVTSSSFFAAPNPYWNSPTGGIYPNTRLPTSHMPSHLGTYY
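His-tagged ERG Ets domain (1 uM in the protein solution; 300mM KCl, 50mM Tris-HCl, 1mM EDTA, 1mM DTT, pH 7.5) received compound, then a probe mix of 5 nM fluorescein-DNA and 100nM Texas-615-DNA. Fluorescence polarization was read for both dyes.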
* = called active by the depositor; i = inactive; ? = inconclusive; . = no result shown; [ ] = another dose, or the depositor's remark. Unless noted, the call rests on the fitted dose curve; in most records, active means well fitted curve in the direction sought with a large enough effect; inconclusive means small, poorly fitted or top-dose-only effect, or another doubt; inactive means no such curve, though single readings can be large; an effect the other way counts as inactive or inconclusive.

SMILES	LDHA inh	A549 viability	Nrf2 activator	Nrf2 block	12-LOX inh	ERG-DNA inh
O=C(NN1C(=O)/C(=C/C=C/c2ccco2)SC1=S)c1ccncc1	15	-7%	21%	-2%	50µM*	66%
Oc1ccc(/C=N/NC(=S)Nc2cccnc2)c(O)c1O	51	-10%	4%	-23%	?	6%
CCn1c(=O)c(C(=O)Nc2nc3ccccc3[nH]2)c(O)c2ccccc21	-9	21µM*	8%	16µM*	0%	5%
COc1c(S(=O)(=O)N2CCN(c3ccc(F)cc3)CC2)ccc(Cl)c1Cl	-6	14%	0%	-18%	0%	2%
CCCCc1c(C)nc2cc(-c3ccco3)[nH]n2c1=O	-3	2%	13%	?	?	4%
CC1(C)CC(=O)C2=C(C1)Oc1nc3ccccc3cc1C2C(C#N)C#N (stereo not given)	-1	?	7.1µM*	?	-22%	10%
O=C(CN(c1cccc(Cl)c1)S(=O)(=O)c1ccc(Cl)cc1)NCc1ccccn1	-2	?	2%	21µM*	?	-5%
COC(=O)c1ccc2nc(-c3ccco3)c(Cc3cccc(F)c3)n2c1	2	.	11µM*	.	?	.
C[n+]1cn(CC(O)COCc2ccccc2)c2ccccc21 (stereo not given)	?	-4%	0%	-29%	40µM*	-5%
COC(=O)c1c(NC(NC(C)=O)C(Cl)(Cl)Cl)sc2c1CCCC2 (stereo not given)	-2	1%	7%	21µM*	-20%	10%
c1ccc(-c2noc(-c3cccc4ccccc34)n2)cc1	-3	11%	1.6µM*	?	13%	-13%
N#CC1=C2SCN(Cc3ccco3)CN2C(=O)CC1c1c(F)cccc1Cl (stereo not given)	4	-3%	4%	?	?	-5%
COc1ccc(N2CCN(C(=O)c3nc(SC)ncc3Cl)CC2)cc1	7	5%	1%	3%	-22%	-2%
Cc1ccc(S(=O)(=O)c2cn(C)c3cc(N4CCCCC4)c(F)cc3c2=O)cc1	-4	9%	0%	-17%	4%	4%
CC1=C(C)CC(C(=O)NC(C)C(C)(C)C)C(C(=O)O)C1 (stereo not given)	9	.	.	.	?	.
CCOC(=O)c1cc(-c2ccc(OC)c(S(=O)(=O)N3CCN(c4ccccc4)CC3)c2)on1	-4	3%	1%	?	-13%	1%
CN(C)CCCNC(=O)c1cc(-c2ccc3c(c2)OCO3)nc2ccccc12	-1	.	.	.	2%	.
Cc1ccc(C(CC(=O)NCc2ccco2)c2ccc(OC(C)C)cc2)cc1 (stereo not given)	11	?	8%	7.3µM*	?	4%
Clc1ccc(Br)cc1-c1nc(-c2ccncc2)no1	-13	0%	4µM*	?	5%	-5%
CCCn1nc(C(=O)OCc2nnc(-c3ccccc3)o2)c2ccccc2c1=O	0	.	.	.	3%	.
Clc1cc2cccnc2c2ncccc12	5	-6%	4%	-5%	?	18%
O=C(NCc1ccco1)c1cc(-c2ccccn2)nc2cc(F)ccc12	-11	.	.	.	-23%	.
O=C(OCc1c(-c2ccccc2)ncc2ccccc12)c1ccc(Br)cc1	1	-6%	0%	15µM*	1%	0%
CCOC(=O)N1CCC(NC(=O)c2cc3cc(C)ccc3[nH]2)CC1	-1	.	.	.	-15%	.
COc1cc(/C=C2\CC/C(=C\c3cc(OC)c(OC)c(OC)c3)C2=O)cc(OC)c1OC	6	-1%	16%	-14%	-7%	1%
SMILES	LDHA inh	A549 viability	Nrf2 activator	Nrf2 block	12-LOX inh	ERG-DNA inh
CN1CCN(c2ccc(NC(=O)c3ccc([N+](=O)[O-])o3)cc2Cl)CC1	12	-3%	?	?	-4%	-4%
CC(C)C[C@@H](CN1CCCC1CN1C(=S)NC[C@@H]1Cc1ccccc1)N1C[C@H](Cc2ccccc2)N(CCc2ccccc2)C1=S (stereo not given in full)	-10	.	-1%	.	40µM*	.
COc1cc(NC(=O)CCc2c(C)nc3cc(-c4ccccc4)nn3c2C)cc(OC)c1OC	-2	-3%	-2%	2.6µM*	-26%	0%
Cc1cccc(C(=O)NC(=S)NNC(=O)c2cccs2)c1	3	2%	0%[9.22 µM]	-18%	?	6%
O=C(COc1ccccc1)N1CCC2(CC1)NC(=O)N(c1ccccc1Cl)N2	.	.	.	.	-94%	.
Brc1cc(Br)c2ncnc(N3CCCCC3)c2c1	-8	?	0%	26µM*	43%	5%
CCn1c(=N)n(CC(=O)c2ccco2)c2ccccc21	0	-26%	10µM*	-19%	?	5%
Cc1ccc(NC(=O)CCN2CCN(Cc3ccccc3)CC2)cc1Br	5	.	.	.	50µM*	.
CCCn1nc(C(=O)OCC(=O)N2CCCc3ccccc32)c2ccccc2c1=O	-31*	.	.	.	?	.
S=C(NCc1ccccc1)N/N=C/c1ccccn1	-2	.	.	.	-29%	.
CN1CCN(C(C(=O)O)c2c[nH]c3cc(NC(=O)CCC(=O)O)ccc23)CC1 (stereo not given)	-7	.	.	.	?	.
CCCC(=O)N1CCN(c2ccc(NC(=O)c3ccc([N+](=O)[O-])o3)cc2Cl)CC1	5	?	?	16µM*	-17%	-4%
Cc1[nH]c(=S)sc1Cc1cccc(C(F)(F)F)c1	8	.	.	.	25µM*	.
CCOC(=O)c1c(NC(=O)CSc2nc3c(c(=O)n(C)c(=O)n3C)n2C(C)C)sc(C)c1C	-9	1%	-1%	6%	1%	.
CCN(CC)CCNc1ccc(CO)c2sc3ccccc3c(=O)c12	-3	16µM*	0%	6.5µM*	?	3%
COc1ccc(CCNC(=O)CCc2c(C)nc3cc(-c4ccccc4OC)nn3c2C)c(OC)c1	1	-3%	0%	23µM*	0%	9%
Cc1cc(=O)oc2cc(OCC(=O)N3CCc4sccc4C3C)ccc12 (stereo not given)	0	.	.	.	-4%	.
Clc1ccc2oc(-c3ccccc3)cc(=NCCCN3CCOCC3)c2c1	4	8%	13µM*	24%	14µM*	4%
CCNc1c([N+](=O)[O-])c(=O)n(CC)c2ccccc12	0	-5%	0%	-30%	117%	-3%
Cc1cc2nc(SCCOC(=O)Nc3ccccc3)nc(C)c2cc1C	-2	-11%	0%	21µM*	-18%	-1%
O=C(Nc1ccncc1)c1ccc(COc2ccccc2Cl)cc1	12	.	.	.	4%	.
